Screening results from PubChem.
The list is not random: actives were taken first. Their share in the collection is about 4.6%.
Vaccinia mCherry – qHTS for Stage-Specific Inhibitors of Vaccinia Orthopoxvirus: mCherry Reporter Primary qHTS. AID 720579, 2013. 0.63% of 310,000 active. Vaccinia virus mCherry reporter infection, fluorescence. Potency, µM (top dose mostly 36.5 µM), inactives show at the highest dose activity change, negative = inhibition, usual class: inhibitors; calls by dose curve; tested in A549 cells; note: nearly all actives have a fitted effect of over 35% in size
HCV inh – qHTS Assay for Inhibitors of Hepatitis C Virus (HCV); Huh7.5.1 HCVcc-Cre infection, luciferase reporter, 44 h; AID 651820, 2012; Potency, µM (doses to about 41.8 µM), without a hit: at the highest dose activity change, negative = inhibition, hits mostly inhibitors; 3.4% of 340,000 active; active = well fitted inhibition curve with a large enough effect; inconclusive = small, poorly fitted or top-dose-only effect, or another doubt; inactive = no such curve, though single readings can be large or run the other way
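After 44 h co-culture of compound, cells and HCVcc-Cre (~0.5 moi), substrate is added for 15 min at room temperature and luciferase measured over 15 sec. Cells were seeded at 1,000/well and pre-cultured 4 h.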
VACV Venus inh – qHTS for Stage-Specific Inhibitors of Vaccinia Orthopoxvirus: Venus Reporter Primary qHTS | Vaccinia virus Venus reporter expression, fluorescence | Potency, µM (doses to about 36.5 µM), without a hit: at the top dose activity change, negative = inhibition, hits mostly inhibitors | 0.46% of 330,000 active; calls by dose curve; tested in A549 cells; note: nearly all actives have a fitted effect of over 30% in size
MARV entry inh – qHTS for inhibitors of binding or entry into cells for Marburg Virus; Marburg virus pseudotyped entry inhibition, cell reporter; Potency, µM (top dose mostly 37.8 µM), for the others: at the highest dose activity change, negative = inhibition, hits mostly inhibitors; 1.8% of 300,000 active; calls by dose curve; tested in HEK293 cells
Lassa entry inh – qHTS for Inhibitors of binding or entry into cells for Lassa Virus | AID 540256, 2011 | Lassa virus pseudotype entry inhibition, cell reporter | Potency, µM (doses to about 37.9 µM), inactives show at the highest dose activity change, negative = inhibition, usual class: inhibitors | 1.2% of 300,000 active; calls by dose curve; tested in HEK293 cells; note: nearly all actives have a fitted effect of over 50% in size
An asterisk follows results filed as active; i = inactive; ? = inconclusive; / = not tested or not shown; [ ] = dose if it differs, or a comment. % is set by controls: 0 for no effect and ±100 for the full control effect; potency is the fitted concentration of half-maximal effect.

SMILES	Vaccinia mCherry	HCV inh	VACV Venus inh	MARV entry inh	Lassa entry inh
O=Cc1cn(-c2ccccc2)nc1-c1ccccc1	/	-1%	/	/	/
Cc1nc2ccccc2c2oc(C(=O)NC3CC3)cc12	-2%	-29%	-4%	/	/
CC1O[C@@H](OC2CC[C@@]3(C=O)C4CC[C@]5(C)C(C6=CC(=O)OC6)CC[C@@]5(O)C4CC[C@]3(O)C2)C(O)C(O)C1O (stereo partly drawn)	25µM*	/	0.045µM*	/	/
C[C@H]1C=CCC(=O)N[C@@H](c2ccc3ccccc3c2)[C@@H](C)C=CCC(=O)N[C@@H]1c1ccc2ccccc2c1	/	/	/	20%[14.2 µM]	/
COc1ccc2cc3c(N)c(C(=O)N4CCCC4)sc3nc2c1	/	?	-4%	?	?
Cc1cc(-c2ccccc2)nc(N/N=C/c2ccc([N+](=O)[O-])cc2)n1	-18%	10µM*	-25%	?	?
O=C(CSc1ccc(-c2ccccn2)nn1)Nc1ccc(F)c(F)c1	?	10µM*	?	-23%	?
CCc1ccc(CN(C)C(=O)c2cc(COc3cccc4cnccc34)on2)cc1	/	7.9µM*	/	/	/
O=C(c1cc(-c2ccccc2)n[nH]1)N1CCc2c([nH]c3ccccc23)C1c1ccccn1 (stereo not drawn)	?	?	?	5.6µM*	?
Cc1cc2nc(/N=C(\N)NC(=O)C(C)C)nc(C)c2cc1C	?	11µM*	1µM*	?	?
O=C(c1ccccc1)N1CCN(CCc2ccncc2)CC1	-8%	/	-8%	24%[46.1 µM]	-9%[46.1 µM]
CCC1CCCCN1CCCNC(=O)c1cn(CC)c2ccc(S(=O)(=O)N3CCc4ccccc4C3)cc2c1=O (stereo not drawn)	i	13µM*	-20%	?	?
Oc1ccc(N=Nc2ccccc2C(F)(F)F)c2cccnc12	?	3.2µM*	?	/	/
CCOc1ccc(CCNC(=O)[C@@H](O)c2ccccc2)cc1	/	/	/	14%	/
Cc1nc(N2CCCCC2)sc1C(=O)c1ccc(SCCO)c([N+](=O)[O-])c1	?	1.1µM*	-23%	?	?
CCN(CC)CCn1c(=N)n(CC(O)COc2ccccc2C)c2ccccc21 (stereo not drawn)	?	/	?	3.2µM*	?
Cc1cc2c(cc1S(=O)(=O)N(C)CC(=O)Nc1cccc(C#N)c1)OCC(=O)N2	5%	/	4%	/	-13%[46.1 µM]
Cc1cc([N+](=O)[O-])ccc1NC(=O)Nc1ccc(F)cc1F	i	3.5µM*	-16%	?	?
COc1ccccc1-c1ccnc(-n2ncc(C(=O)N(C)CCc3ccccn3)c2C)n1	-17%	/	2%	/	/
CCN1CCN(S(=O)(=O)c2ccc(Cl)c(C(=O)Nc3ccccc3N3CCCCC3)c2)CC1	-30%	13µM*	-25%	11µM*	?
COc1cccc(CNC(=O)Cn2ccc3cc(S(=O)(=O)N4CCCC4)ccc32)c1	-22%	-28%	-20%	-18%[46.1 µM]	2%[46.1 µM]
O=C(COC(=O)CSc1ccc(Cl)cc1)Nc1ccccc1	/	14µM*	/	/	/
COC(=O)[C@@H]1[C@H]2SC(C)(C)[C@H](C(=O)OC)N2C(=O)N1Cc1cc2ccccc2n1S(=O)(=O)c1ccccc1	i	/	-18%	/	/
Nc1c(C(=O)Nc2ccccc2)sc2nc(-c3ccco3)ccc12	/	11µM*	/	?	?
COc1cc(CN(C(=O)c2cccc(C)c2)c2ccccn2)cc(OC)c1OC	?	/	?	0%[46.1 µM]	-27%[46.1 µM]
SMILES	Vaccinia mCherry	HCV inh	VACV Venus inh	MARV entry inh	Lassa entry inh
COc1cc2c(cc1NC(=O)CSc1ccccc1)oc1ccccc12	/	?	/	3%	1%
CCOC(=O)c1c(N)n(CCCOC(=O)c2ccco2)c2nc3ccccc3nc12	?	11µM*	10µM*	?	?
COc1ccccc1CCC(=O)N(Cc1ccccc1)c1c(N)n(Cc2ccccc2)c(=O)[nH]c1=O	?	1.1µM*	-18%	-24%	?
Cc1cccc(C(=O)Nc2sc3c(c2C(=O)O)CCC3)c1	/	-14%	/	/	/
CC1CC(C)(C)CC2(C1)NC(=O)N(CC(=O)N1CCN(Cc3ccc(C#N)cc3)CC1)C2=O (stereo not drawn)	?	1.4µM*	-25%	?	?
CCN(CC)S(=O)(=O)c1cc(NC(=O)c2ccc(-n3cncn3)c([N+](=O)[O-])c2)ccc1C	-19%	11µM*	?	?	?
CCN1CCN(c2ncnc3scc(-c4ccc(OC)cc4)c23)CC1	-17%	-16%	-6%	-18%[46.1 µM]	30%[46.1 µM]
